From PubChem
Rab9 promoter act: qHTS Assay for Rab9 Promoter Activators; Huh7 Rab9 promoter-luciferase reporter, luminescence, 24 h; AID 485297, 2010; actives 2.8% (n = 320,000); Potency, µM (top dose mostly 9.22 µM), for the others: top-dose activation, negative = inhibition, most hits filed as activators; also: % of control where 0% means no effect; nearly all actives have a fitted effect of over 60% in size
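Using Huh7 cells stably transfected with Rab9 promoter–luciferase, compounds were incubated 24 h at 37 °C, 5% CO2; luciferase luminescence was read 10 min after reagent addition.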
FLuc counter: qHTS profiling assay for firefly luciferase inhibitor/activator using purifed enzyme and Km concentrations of substrates (counterscreen for miR-21 project); actives 6.9% (n = 360,000); Potency, µM (highest dose often 57.5 µM), for inactives: top-dose activity change, negative = inhibition, usual class: inhibitors; AID 588342, 2011; purified FLuc, Km substrates, luminescence inhibition;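 also: plate controls were vehicle for no effect and reference inhibitor for full effect; nearly all actives have a fitted effect of over 55% in size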
Target sequence (P08659 whole entry, looked up): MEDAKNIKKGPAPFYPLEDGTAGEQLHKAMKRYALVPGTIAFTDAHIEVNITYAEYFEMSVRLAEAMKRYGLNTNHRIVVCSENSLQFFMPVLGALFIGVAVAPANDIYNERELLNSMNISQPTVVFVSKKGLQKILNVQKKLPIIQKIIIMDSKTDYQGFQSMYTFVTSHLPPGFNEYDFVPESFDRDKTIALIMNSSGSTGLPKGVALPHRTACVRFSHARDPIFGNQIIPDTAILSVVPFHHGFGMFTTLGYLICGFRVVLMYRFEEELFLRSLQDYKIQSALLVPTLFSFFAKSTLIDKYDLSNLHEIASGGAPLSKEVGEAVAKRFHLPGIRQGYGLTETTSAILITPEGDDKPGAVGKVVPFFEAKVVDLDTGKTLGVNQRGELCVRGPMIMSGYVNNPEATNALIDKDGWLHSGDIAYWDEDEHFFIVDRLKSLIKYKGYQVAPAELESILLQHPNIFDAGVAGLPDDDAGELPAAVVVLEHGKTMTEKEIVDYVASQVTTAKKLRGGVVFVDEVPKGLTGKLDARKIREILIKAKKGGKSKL
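Biochemical qHTS of compounds, final roughly 60 µM downward over six points, against 10 nM purified firefly luciferase using Km concentrations of substrates (10 uM D-luciferin, 10 uM ATP) in Tris acetate pH 7.5 buffer; luminescence output.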
NPC1 promoter act: qHTS Assay for NPC1 Promoter Activators; Huh7 NPC1 promoter luciferase reporter, 24 h; actives 2.4% (n = 320,000); AID 485313, 2010; Potency, µM (titrated, usually from 9.22 µM), for the others: at the top dose activation, usual class: activators; also: % of control where 0% means no effect; nearly all actives have a fitted effect of over 60% in size
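Stable NPC1-promoter luciferase Huh7 line; cpd (DMSO) 24 h, 37 °C, 5% CO2; Amplite luciferase reagent 10 min RT; luminescence readout. qHTS format.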
ELG1 genotox: qHTS screen for small molecules that induce genotoxicity in human embryonic kidney (HEK293T) cells expressing luciferase-tagged ELG1; HEK293T ELG1-luciferase reporter, luminescence, 16 h; Potency, µM (doses to about 46 µM), for inactives: top-dose activity change, positive = activation, most hits filed as activators; actives 1.3% (n = 330,000); AID 504466, 2011; also: % of control where 0% means no effect; nearly all actives have a fitted effect of over 60% in size
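Genotoxic stress is detected as increased luminescence from luciferase-tagged ELG1 in HEK293T cells, measured with ONE-Glo after a 16 hr treatment at 37 °C.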
ELG1 repair inh: qHTS screen for small molecules that inhibit ELG1-dependent DNA repair in human embryonic kidney (HEK293T) cells expressing luciferase-tagged ELG1; Potency, µM (top dose mostly 46.1 µM), inactives show at the top dose activity change, negative = inhibition, usual class: inhibitors; HEK293T ELG1-luciferase reporter, luminescence, 16 h; DNA damage induced by 5-fluorouridine; actives 2.3% (n = 330,000); also: % is scaled to controls: 0 for no effect and ±100 for the full control effect; nearly all actives have a fitted effect of over 55% in size
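In this reporter screen, reduction of luminescence relative to DMSO vehicle indicated activity. Compounds and 5-fluorouridine were added together to 2,000 cells per well, incubated for 16 hr at 37 °C, then developed with ONE-Glo.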
SMN2 splice enh: qHTS Assay for Enhancers of SMN2 Splice Variant Expression; AID 1458, 2008; actives 2.8% (n = 210,000); Potency, µM (series often up to 46.1 µM), inactives show at the top dose activity change, positive = activation, actives largely listed as activators; HEK293 SMN2-luciferase splicing reporter, luminescence, 30-36 h; also: % of control where 0% means no effect; nearly all actives have a fitted effect of over 55% in size
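HEK293 cells carry an SMN2 […]–luciferase reporter in which exon 7 inclusion puts luciferase in frame. Cells were plated 10-12 h before compound addition, then incubated 30-36 h at 37C. ONE-Glo luminescence was read; sodium butyrate at 4.5 mM final served as control.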
* = called active by the depositor; ? = inconclusive; / = not tested or not shown; [ ] = another dose, or the depositor's remark. A selection: hits, their analogues and other compounds. The true share with any hit is near 9.2%. Calls follow the shape of the dose curve; as a rule, active = well fitted curve in the direction sought with a large enough effect; inconclusive = small, poorly fitted or top-dose-only effect, or another doubt; inactive = no such curve, though single readings can be large; an effect the other way counts as inactive or inconclusive. Potency is read from the fitted curve at half-maximal effect.

SMILES | Rab9 promoter act | FLuc counter | NPC1 promoter act | ELG1 genotox | ELG1 repair inh | SMN2 splice enh
O=C(COC(=O)c1ccc(Cl)cc1[N+](=O)[O-])NCc1ccco1 | / | / | / | -1% | 21% | /
CCOC(=O)N1CCC(NS(=O)(=O)c2ccc3c(c2)CCN3C(C)=O)CC1 | 0% | 8% | -3% | -1% | 18µM* | -34%
Cc1ccc(NC(=O)c2cc(-c3ccco3)on2)cc1C | 7% | 2.7µM* | 14% | ? | ? | -9%
CCCCN(CC)Cc1ccc(CNS(=O)(=O)c2cc3c(cc2Cl)NC(=O)CO3)o1 | / | -5% | / | / | / | /
COc1ccc(NC(=O)Nc2nnc(C(C)C)s2)cc1 | ? | 21µM* | 3.5µM* | ? | ? | 26%
CS(=O)(=O)N(CC(=O)NCCc1ccccc1)c1cc(C(F)(F)F)ccc1Cl | / | 5% | / | / | / | 17%
COc1ccc(S(=O)(=O)NCc2cccn2Cc2cccc(C)c2)cc1OC | / | 3% | / | / | / | /
O=C(O)c1cccnc1Nc1ccc(Cl)cc1 | ? | 17µM* | 22% | 0% | ? | 10µM*
O=C(CCN1C(=O)/C(=C/c2ccccc2)SC1=S)NCCCN1CCOCC1 | -5% | 5% | -1% | -10% | -15% | /
COc1ccc(-n2nc3cc(C)c(N)c(Br)c3n2)cc1 | 1.3µM* | 1.1µM* | 2.8µM* | 7.3µM* | ? | 7.9µM*
Cc1ccc(NC(=O)CO/N=C(\N)c2ccccc2)cc1C | / | / | / | 5% | 0% | /
COc1ccc(C(=O)NCC23C=CC(O2)C2C(=O)N(Cc4ccccc4)C(=O)C23)cc1 (stereo not given) | -9% | -1% | -2% | -9% | 16µM* | -32%
Brc1ccc(/C=N/Nc2ccccc2)cc1 | ? | 17µM* | 18% | ? | ? | 29%
O=C(Nc1ccc2c(c1)OCCO2)c1ccc2nccnc2c1 | 0.79µM* | 3µM* | 1µM* | ? | ? | ?
Cc1noc(-c2ccccc2OCC(=O)Nc2cccc([N+](=O)[O-])c2)n1 | / | -3% | / | / | / | /
Cc1oc(-c2ccccc2)nc1C(=O)N1CCN(c2ccc(F)cc2)CC1 | 4% | -7% | -2% | -1% | -4% | -9%
Cc1ccc(-c2nnc(/C=C/c3ccccc3)o2)cc1 | 18% | 17µM* | 22% | ? | ? | 18µM*
CCCCOc1ccc(C(=O)Nc2onc3c2CCCC3)cc1 | / | 1.7µM* | / | / | / | 22µM*
O=C(CSc1nc(=O)[nH]c2c1CCC2)NCc1ccccc1Cl | / | 4% | / | / | / | /
CCOC(=O)c1cnc(-c2ccccc2)nc1N(C)C | -3% | 15µM* | -4% | 11µM* | ? | 4.5µM*
COc1ccc(NC(=O)c2cn(CC(C)C)c(=O)c3cc(OC)c(OC)cc23)cc1Cl | / | -5% | / | / | / | 0%
CCS(=O)(=O)c1nn2c(N)c(/C=C3/C=CC(=O)C(OC)=C3)c(=O)nc2s1 | -4% | ? | 6% | 1% | 8% | -15%[1.84 µM]
COc1c(O)cc2c(c1O)C(=O)CC(c1ccccc1)O2 (stereo not given) | ? | 9.5µM* | ? | ? | ? | /
COc1ccc2oc(=O)c(C(=O)Nc3cccc(C(=O)O)c3)cc2c1 | / | -101% | / | / | / | 0.79µM*
COc1cc(C(=O)Nc2cccc(-c3nc4cc(C)ccc4o3)c2)cc(OC)c1OC | 20% | 1.7µM* | 18% | -4% | 15µM* | -10%
SMILES | Rab9 promoter act | FLuc counter | NPC1 promoter act | ELG1 genotox | ELG1 repair inh | SMN2 splice enh
COc1cc(-c2nnc(COC(=O)CSc3cc(C)c4ccccc4n3)o2)cc(OC)c1OC | 0% | 0% | -4% | 12% | ? | 43%
Cc1nc2scc(-c3ccccc3)c2c(=O)n1N | -1% | -1% | -1% | -7% | -10% | 8%
COc1ccc(-n2ccnc(NCc3cccs3)c2=O)cc1OC | / | -2% | / | / | / | /
COc1cccc(/C=C2\SC(=S)N(N3CCOCC3)C2=O)c1OC | -3% | 17µM* | -2% | ? | ? | 3%
CCOc1ccc(CCNC(=O)c2c3c(nc4ccccc24)C(=O)N(C2CCCCC2)C3)cc1 | / | -17% | / | / | / | /
O=C(O)c1cc(-c2cccs2)nc2cc3c(cc12)OCCO3 | -1% | 9.5µM* | 3% | 10% | ? | ?
Cc1ccc2c(c1)N(C(=O)N1CCC(C(=O)NCc3ccco3)CC1)CC(C)O2 (stereo not given) | / | -3% | / | / | / | /
CCOC(=O)c1ccccc1NC(=O)N(Cc1ccco1)C1CCN(C(C)=O)CC1 | / | 2% | / | / | / | /
O=C(NNC1=NCCCCC1)Nc1cccc(Cl)c1 | 1.1µM* | 17µM* | ? | 11% | ? | 22µM*
N#CCCN(C(=O)COC(=O)CCc1nc2ccccc2c(=O)[nH]1)c1ccccc1F | 1% | 2% | -4% | 2% | 13% | /
Cc1ccc(-c2nnc(SCC#CCOC(=O)c3cccs3)o2)cc1 | 20% | 19µM* | 18% | 12% | ? | 6%
Cc1cccnc1NC(=O)/C=C/c1ccc2c(c1)OCO2 | 2.8µM* | 19µM* | 2.5µM* | ? | ? | 16µM*
O=C(/C=C/c1ccc[nH]1)c1ccc(F)cc1 | 1% | 12µM* | 6% | ? | ? | ?
NC(N)=Nc1nc(CCN2C(=O)c3ccccc3C2=O)cs1 | 0% | -10% | -3% | 4% | 0% | 32µM*
CCOC(=O)c1[nH]c(C)c(C(=O)OC)c1C | -1% | ? | 10% | 15% | ? | /
CN1C(=O)NC(NS(=O)(=O)c2ccc(N)cc2)(C(F)(F)F)C1=O (stereo not given) | -3% | 0% | -1% | -7% | 16% | -7%
CCOC(=O)c1c(C)[nH]c(C(=O)COC(=O)c2ccccn2)c1C | 5% | 6µM* | 0% | 5% | 4% | -10%
CCCn1c(SCC(=O)NC2CC2)nnc1-c1ccccn1 | -6% | 1% | 1% | 0% | 18% | /
